Where “and” joins values, the source holds several entries; their conditions need not be identical. Identical values can stand only once. This is part of a sample that, as a whole, favours compounds with a hit. Of some 83,000 tested, about 20% had one in any assay.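 Cell lines were cultured in 96-well plates, exposed to a single compound concentration, and assessed for percent growth 48 hours later.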 Calls of active or inactive are those of the source. Rule for the calls: active = growth percent below 10; inactive = the rest.
Assays:
Test in all cases: NCI-60 one-dose screen, 48 h (100 = growth as untreated, 0 = no growth, -100 = all killed)
Conditions in all cases: 10 µM
NCI-H23 lung = test system: NCI-H23 lung
NCI-H522 lung = test system: NCI-H522 lung
MDA-MB-231 breast = test system: MDA-MB-231 breast
M14 melanoma = test system: M14 melanoma
SK-MEL-5 melanoma = test system: SK-MEL-5 melanoma
UACC-62 melanoma = test system: UACC-62 melanoma
LOX IMVI melanoma = test system: LOX IMVI melanoma
CCRF-CEM leukemia = test system: CCRF-CEM leukemia
SR leukemia = test system: SR leukemia
OVCAR-8 ovarian = test system: OVCAR-8 ovarian
OVCAR-5 ovarian = test system: OVCAR-5 ovarian
SK-OV-3 ovarian = test system: SK-OV-3 ovarian
IGROV1 ovarian = test system: IGROV1 ovarian
HS 578T breast = test system: HS 578T breast
NCI/ADR-RES ovarian = test system: NCI/ADR-RES ovarian
T-47D breast = test system: T-47D breast
SW-620 colon = test system: SW-620 colon
MCF7 breast = test system: MCF7 breast
HCT-116 colon = test system: HCT-116 colon
KM12 colon = test system: KM12 colon

| SMILES | growth (NCI-H23 lung) | growth (NCI-H522 lung) | growth (MDA-MB-231 breast) | growth (M14 melanoma) | growth (SK-MEL-5 melanoma) | growth (UACC-62 melanoma) | growth (LOX IMVI melanoma) | growth (CCRF-CEM leukemia) | growth (SR leukemia) | growth (OVCAR-8 ovarian) | growth (OVCAR-5 ovarian) | growth (SK-OV-3 ovarian) | growth (IGROV1 ovarian) | growth (HS 578T breast) | growth (NCI/ADR-RES ovarian) | growth (T-47D breast) | growth (SW-620 colon) | growth (MCF7 breast) | growth (HCT-116 colon) | growth (KM12 colon) |
| --- | --- | --- | --- | --- | --- | --- | --- | --- | --- | --- | --- | --- | --- | --- | --- | --- | --- | --- | --- | --- |
| CC1=C(CN(O)C(N)=O)C2=C(C)C3(CC3)[C@](C)(O)C(=O)C2=C1 | 10.7% (inactive) | -7.03% (active) | 12.4% (inactive) | -55.4% (active) | 85.8% (inactive) | 14.4% (inactive) | 56% (inactive) | 1.19% (active) | -4.72% (active) | 6.82% (active) | 10.3% (inactive) | 14.7% (inactive) | 29% (inactive) | 33.7% (inactive) | 15.9% (inactive) | 6.89% (active) | 8.93% (active) | 3.76% (active) | 7.48% (active) | -1.93% (active) |
| COC1[C@@H]2C[C@H]3C(C)(C)O[C@@](C/C=C(/C)C(=O)O)(C2=O)[C@]32Oc3c(CC=C(C)C)c4c(c(O)c3C(=O)[C@H]12)C=CC(C)(C)O4 (stereo not given in full) | -64.5% (active) | -68.6% (active) | -18.3% (active) | -53.9% (active) | -98.4% (active) | -70% (active) | -97.2% (active) | -1.89% (active) | 1.28% (active) | -58.5% (active) | -40% (active) | 13.7% (inactive) | -26% (active) | 22.9% (inactive) | -10.9% (active) | -27.2% (active) | -14.7% (active) | -78.8% (active) | -61.4% (active) | -84.3% (active) |
| CC1=C2C(=C[C@@](C)(COS(C)(=O)=O)[C@@H]2O)C(=O)[C@](C)(O)C12CC2 | -18.5% (active) | -6.78% (active) | 8.84% (active) | -8.82% (active) | -18% (active) | -67.1% (active) | -3.47% (active) | 11% (inactive) | 2.86% (active) | 12.5% (inactive) | 1.82% (active) | -13.9% (active) | 8.2% (active) | -9.58% (active) | 0.993% (active) | -0.976% (active) | 11.7% (inactive) | 3.13% (active) | 4.67% (active) | -3.28% (active) |
| COc1cccc2c1cc([N+](=O)[O-])c1c(C(=O)O)cc3c(c12)OCO3 | 102% (inactive) | 95.9% (inactive) | 106% (inactive) | 103% (inactive) | 102% (inactive) | 103% (inactive) | 100% (inactive) | 96.6% (inactive) | 106% (inactive) | 102% (inactive) | 106% (inactive) | 113% (inactive) | 106% (inactive) | 105% (inactive) | 107% (inactive) | 95.8% (inactive) | 101% (inactive) | 94.9% (inactive) | 101% (inactive) | 104% (inactive) |
| CC1=C2C(=O)[C@](C)(CO)C=C2C(=O)[C@](C)(O)C12CC2 | -14.8% (active) | -34.7% (active) | 24.6% (inactive) | 22.3% (inactive) | 24.2% (inactive) | 7.31% (active) | -25.9% (active) | 13.9% (inactive) | 12.8% (inactive) | 33% (inactive) | 10.2% (inactive) | 24.2% (inactive) | 18.9% (inactive) | 80.4% (inactive) | 5.56% (active) | 6.69% (active) | 9.68% (active) | 1.34% (active) | 5.03% (active) | 31.9% (inactive) |
| CCC(C)[C@H]1C(=O)O[C@H](C(C)C)C(=O)N(C)[C@@H](C(C)C)C(=O)O[C@H](C(C)C)C(=O)N(C)[C@@H](C(C)C)C(=O)O[C@H](C(C)C)C(=O)N1C (stereo not given in full) | 10% (inactive) | 7.23% (active) | 7.98% (active) | 21.2% (inactive) | -33.5% (active) | 9.22% (active) | 9.79% (active) | 7.02% (active) | 8.09% (active) | 14.9% (inactive) | 20.7% (inactive) | -9.75% (active) | 34.4% (inactive) | 30.4% (inactive) | 5.25% (active) | 3.16% (active) | 17.4% (inactive) | 12.5% (inactive) | 12.2% (inactive) | 16.4% (inactive) |
| CC1=C(CCC=NNC(N)=O)C2=C(C)C3(CC3)[C@@](C)(O)C(=O)C2=C1 | -35.2% (active) | -62% (active) | -5% (active) | -84.4% (active) | -80.6% (active) | -54.9% (active) | -31.9% (active) | 26.6% (inactive) | 29.9% (inactive) | -36.1% (active) | -6.93% (active) | -52.1% (active) | -17.8% (active) | -23.6% (active) | -18.1% (active) | -9.73% (active) | 55.4% (inactive) | 6.29% (active) | 1.32% (active) | 6.64% (active) |
| C/C=C/CC(C)C(O)[C@H](NC(=O)[C@@H]1CCCN1C(=O)C(C)(C)NC(=O)CCCCCCCCC)C(=O)NC(C)(C)C(=O)N[C@@H](CCC(N)=O)C(=O)N[C@H](CCC(N)=O)C(=O)NC(C)(C)C(=O)NC(C)(C)C(=O)N[C@@H](CCC(N)=O)C(=O)N[C@H](CC(C)C)C(=O)N[C@H](CO)CC(C)C (stereo not given in full) | 37.1% (inactive) and -16.1% (active) | -41.2% (active) and -62.8% (active) | 6.89% (active) and -91.8% (active) | -31.6% (active) and -53.6% (active) | -93.3% (active) and -92.8% (active) | -0.972% (active) and -81.2% (active) | -78.5% (active) and -80.2% (active) | -12.7% (active) and -38.8% (active) | -57.3% (active) and 12.2% (inactive) | 16.4% (inactive) and 4.24% (active) | 50.4% (inactive) and -66.8% (active) | 61.8% (inactive) and 50.9% (inactive) | 30.5% (inactive) and 5.27% (active) | -36.6% (active) and -60.1% (active) | 51.1% (inactive) and 4.23% (active) | 24.8% (inactive) and 10.8% (inactive) | 33.1% (inactive) and 15.3% (inactive) | 2.98% (active) and -45.1% (active) | 13.1% (inactive) and 6.15% (active) | -75.9% (active) and -59% (active) |

Source: PubChem BioAssay (NCI)
